# Measured values reported in PubChem BioAssay (NCATS).
# Records with an inconclusive call do not appear. Where a call stands in place of a potency, no number is given. Unmarked numbers belong to inactive results. The source made the active and inactive calls. Calls come from the whole dose curve; as a rule, active = well fitted curve in the direction sought with a large enough effect; inconclusive = small, poorly fitted or top-dose-only effect, or another doubt; inactive = no such curve, though single readings can be large; an effect the other way counts as inactive or inconclusive.
# Key:
# [1] = target: Calcium and integrin-binding protein 1 (Homo sapiens) (UniProt Q99828); assay: Primary qHTS for Identification of Calcium Integrin Binding Protein 1 (CIB1) Competitor (AID 1508620);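 note: GST tagged CIB1 binding a fluorescein labelled alphaIIb integrin peptide tracer; top concentration of the series differs between compounds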
# Method in brief: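 CIB1-GST (1 uM final) and compound incubated 15 min at room temperature before adding FITC-alphaIIb peptide tracer (100 nM final). Competition for binding read by fluorescence polarization (ex 480, em 540) after another 15 min at room temperature.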
# [2] = Primary qHTS for inhibitors of nuclear receptor binding SET domain protein 2 (NSD2) in an isogenic RCH-ACV NSD2 p.E1099K mutant (9B) (AID 1645876); note: nearly all actives have a fitted effect of over 70% in size; note: potency is the fitted concentration of half-maximal effect
# [3] = Primary qHTS for inhibitors of nuclear receptor binding SET domain protein 2 (NSD2) in an RCH-ACV wild type WT cells (2C) (AID 1645877); note: nearly all actives have a fitted effect of over 70% in size; note: potency is the fitted concentration of half-maximal effect
# Chain of Calcium and integrin-binding protein 1 (Homo sapiens) (Q99828 whole entry, looked up): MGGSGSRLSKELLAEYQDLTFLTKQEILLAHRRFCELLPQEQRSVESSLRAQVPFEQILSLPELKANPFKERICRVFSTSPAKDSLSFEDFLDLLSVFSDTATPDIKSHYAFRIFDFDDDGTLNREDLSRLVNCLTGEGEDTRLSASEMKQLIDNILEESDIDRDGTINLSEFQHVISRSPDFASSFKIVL
compound,measurement,setting,value
CC(C)CN(C[C@@H](O)[C@H](Cc1ccccc1)NC(=O)O[C@@H]1CO[C@H]2OCC[C@H]21)S(=O)(=O)c1ccc(N)cc1,Potency,[1],inactive
same,Potency,[2],inactive
same,Potency,[3],inactive
CC(O)/C=C/C1OC(=O)CC1Nc1ccc(C(=O)O)cc1 (stereo not drawn),Potency,[1],inactive
same,Potency,[2],inactive
same,Potency,[3],inactive
CC1CC[C@]2(C(=O)O)CC[C@]3(C(=O)O)C(=CCC4[C@@]5(C)CC[C@H](OC6OC(C)C(O)C(OC7OC(CO)C(O)C(O)C7O)C6O)C(C)(C)C5CC[C@]43C)C2C1C (stereo partly drawn),Potency,[1],inactive
same,Potency,[2],inactive
same,Potency,[3],inactive
CC1(C)CCCC2(C)C(C(=O)O)=CCC12 (stereo not drawn),Potency,[1],inactive
same,Potency,[2],inactive
same,Potency,[3],inactive
COc1cc(C(=O)O)ccc1OC1OC(CO)C(O)C(O)C1O (stereo not drawn),Potency,[1],inactive
same,Potency,[2],inactive
same,Potency,[3],inactive
CC12CCC(=O)C=C1C(O)CC1C2C(O)CC2(C)C1CC[C@]2(O)C(=O)CO (stereo partly drawn),Potency,[1],inactive
same,outcome,[2],inactive [at 9.23 µM]
same,"activity change, negative = cell killing",[3],-15% [at 9.23 µM]
COC(=O)CC(C)(O)CC(=O)OCc1ccc(O[C@@H]2O[C@H](CO)[C@@H](O)[C@H](O)[C@H]2O)cc1 (stereo partly drawn),Potency,[1],inactive
same,Potency,[2],inactive
same,Potency,[3],inactive
CC1=CC(=O)CC(C)(C)C1/C=C/C(C)O[C@@H]1O[C@H](CO)[C@@H](O)[C@H](O)[C@H]1O[C@@H]1OC[C@](O)(CO)[C@H]1O (stereo partly drawn),Potency,[1],inactive
same,Potency,[2],inactive
same,Potency,[3],inactive
CC(C)=CCC[C@](C)(O[C@@H]1O[C@H](CO[C@@H]2O[C@H](CO)[C@@H](O)[C@H](O)[C@H]2O)[C@@H](O)[C@H](O)[C@H]1O)C1CC[C@]2(C)[C@@H]1[C@H](O)CC1[C@@]3(C)CC[C@H](O[C@@H]4O[C@H](CO)[C@@H](O)[C@H](O)[C@H]4O[C@@H]4O[C@H](CO)[C@@H](O)[C@H](O)[C@H]4O)C(C)(C)[C@@H]3CC[C@]12C (stereo partly drawn),Potency,[1],inactive
same,"activity change, negative = viability loss",[2],-10.6% [at 9.23 µM]
same,"activity change, negative = cell killing",[3],-25.5% [at 9.23 µM]
COc1c2c(c(C)c3c1C(=O)OC3)OC1(C)CC(O)C34OC(OC)(OC3(C)C)C(O)CC4(C)C1C2 (stereo not drawn),Potency,[1],inactive
same,Potency,[2],inactive
same,Potency,[3],inactive
CC(O)/C=C/C1C(C)C(O[C@@H]2O[C@H](CO)[C@@H](O)[C@H](O)[C@H]2O)C(O)CC1(C)C (stereo partly drawn),Potency,[1],inactive
same,Potency,[2],inactive
same,Potency,[3],inactive
COc1cc(/C=C/C(=O)O[C@H]2[C@H](O)[C@@H](CO)O[C@@]2(CO)O[C@H]2O[C@H](CO)[C@@H](O)[C@H](O)[C@H]2O)ccc1O,Potency,[1],inactive
same,Potency,[2],inactive
same,Potency,[3],inactive
CC(C)c1cc(C(=O)N2CC[C@@H](NC(=O)C3CC3)C2)n[nH]1,Potency,[1],inactive
same,Potency,[2],inactive
same,Potency,[3],inactive
CCCCC1CCN(CCCC(=O)c2ccccc2C)CC1,Potency,[1],inactive
same,Potency,[2],20.5 µM (active)
same,Potency,[3],16.3 µM (active)
COC(=O)C[C@H]1C(C)(C)[C@H](OC(C)=O)C2CC3=C4CC(=O)O[C@@H](c5ccoc5)[C@]4(C)CCC3[C@@]1(C)C2=O (stereo partly drawn),Potency,[1],inactive
same,Potency,[2],inactive
same,Potency,[3],inactive
CC(C)(O)/C=C/C1=CC(=O)[C@@](C)(O)C[C@H]1O,Potency,[1],inactive
same,Potency,[2],inactive
same,Potency,[3],inactive
C[C@@H]1O[C@@H](O[C@H]2[C@H](OC(=O)[C@]34CCC(C)(C)C[C@H]3C3=CCC5[C@@]6(C)C[C@H](O)[C@H](O[C@@H]7O[C@H](CO)[C@@H](O)[C@H](O)[C@H]7O)[C@@](C)(CO)C6[C@H](O)C[C@@]5(C)[C@]3(C)CC4)OC[C@H](O)[C@@H]2O)[C@H](O)[C@H](O)[C@H]1O[C@@H]1OC[C@@H](O)[C@H](O[C@@H]2OC[C@](O)(CO)[C@H]2O)[C@H]1O (stereo partly drawn),"activity change, negative = inhibition",[1],3.34% [at 12.4 µM]
same,"activity change, negative = viability loss",[2],-10.4% [at 9.23 µM]
same,"activity change, negative = cell killing",[3],-13.7% [at 9.23 µM]
C=C[C@@H]1[C@H](O[C@@H]2O[C@H](CO)[C@@H](O)[C@H](O)[C@H]2O)OC=C(C(=O)O)[C@H]1CCOC(=O)/C=C/c1ccc(O)c(O)c1,Potency,[1],inactive
same,Potency,[2],inactive
same,Potency,[3],inactive
O=C(O)c1cc(I)ccc1NC(=O)[C@H](Cc1ccccc1)NCc1ccccc1,Potency,[1],inactive
same,Potency,[2],inactive
same,Potency,[3],inactive
O=C1CCC=CC1(O)C(=O)OCc1ccccc1O[C@@H]1O[C@H](CO)[C@@H](O)[C@H](O)[C@H]1O (stereo partly drawn),Potency,[1],inactive
same,Potency,[2],12.6 µM (active)
same,Potency,[3],5.02 µM (active)
C=C1C[C@]23C[C@H]1[C@@H](O)C[C@H]2[C@@]12C=C[C@H](O)[C@@](C)(C(=O)O1)[C@H]2[C@@H]3C(=O)O,Potency,[1],inactive
same,Potency,[2],inactive
same,Potency,[3],inactive
